Records with an inconclusive call do not appear. Activity calls are given as the source filed them. Calls come from the whole dose curve; as a rule, active = well fitted inhibition curve with a large enough effect; inconclusive = small, poorly fitted or top-dose-only effect; inactive = flat fitted curve, though single readings scatter.
The molecules below were run on CRL-7250 (assay: qHTS assay to identify novel small-molecules to repurpose for Merkel cell carcinoma treatment (AID 1296009; note: nearly all actives have a fitted effect of over 60% in size)). Settings: MCC and control cell lines, CellTiter-Glo viability, 72 h; at 44.8 µM (top of the series) unless noted.
In short: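 Dose-response viability screen; 72 hr exposure at 37 degree celsius; CellTiter-Glo added, 10 min room temperature, luminescence read; RLUs scaled between no-cell and DMSO wells.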

| Structure (SMILES) | outcome |
| --- | --- |
| CN1CCCCC1CCN1c2ccccc2Sc2ccc(S(C)=O)cc21 (stereo unspecified) | inactive |
| OCCN1CCN(CCCN2c3ccccc3C=Cc3ccccc32)CC1 | inactive |
| CCC(=O)O[C@]1(C(=O)CCl)[C@@H](C)C[C@H]2[C@@H]3CCC4=CC(=O)C=C[C@]4(C)[C@@]3(F)[C@@H](O)C[C@@]21C | inactive |
| Cn1cc(C(=O)[C@@H]2CCc3nc[nH]c3C2)c2ccccc21 | inactive |
| O=C(OCC(O)CO)c1ccccc1Nc1ccnc2cc(Cl)ccc12 (stereo unspecified) | inactive |
| CN(Cc1cc(Br)cc(Br)c1N)C1CCCCC1 | inactive |
| COc1cccc(N(C)C(=S)Oc2ccc3c(c2)CCCC3)n1 | inactive |
| O=C1CC2(CCCC2)CC(=O)N1CCCCN1CCN(c2ncccn2)CC1 | inactive |
| CCCc1ncc(C[n+]2ccccc2C)c(N)n1 | inactive |
| CC[N+](CC)(CC)CCOC(=O)C(C1CCCC1)C1CCCC1 | inactive |
| CCc1cc2cc(OC)c(OC)cc2c(Cc2ccccc2)n1 | inactive |
| CC(=O)[C@H]1CC[C@H]2[C@@H]3CC=C4C[C@@H](O)CC[C@]4(C)[C@H]3CC[C@]12C | inactive |
| O=c1[nH]c2cc(C(F)(F)F)c(N3CCOCC3)cc2n(CP(=O)(O)O)c1=O | inactive |
| CC1(C)OC(=O)Nc2ccc(Br)cc21 | inactive |
| COc1ccccc1N1CCN(CCCNc2cc(=O)n(C)c(=O)n2C)CC1 | inactive |
| Cc1cc(C(C)(C)C)c(O)c(C)c1CC1=NCCN1 | inactive |
| COc1ccc2c(c1)c(CC(=O)O)c(C)n2C(=O)c1ccc(Cl)cc1 | inactive |
| O=C(O)c1cn(C2CC2)c2cc(Cl)c(F)cc2c1=O | inactive |

| Structure (SMILES) | outcome |
| --- | --- |
| CCC(=O)O[C@]1(C(=O)SCF)[C@H](C)C[C@H]2[C@@H]3C[C@H](F)C4=CC(=O)C=C[C@]4(C)[C@@]3(F)[C@@H](O)C[C@@]21C | inactive |
| CC(C)(C)C(=O)C(Oc1ccc(Cl)cc1)n1ccnc1 (stereo unspecified) | inactive |
| Oc1ccc(O)cc1 | inactive |
| CNC(=O)CN(CCN(CCN(CC(=O)[O-])CC(=O)NC)CC(=O)[O-])CC(=O)[O-].O.[Gd+3] | inactive |
| CCOc1ccccc1C(N)=O | inactive |
| Cl/C(=C\n1cncn1)c1ccc(Cl)cc1Cl | inactive |
| O=S(=O)(c1cccc2cnccc12)N1CCCNCC1 | inactive |
| CCCCN(CCCC)C(C(N)=O)c1ccc(OC)cc1 (stereo unspecified) | inactive |
| CCCCNc1cc(C(=O)O)cc(S(N)(=O)=O)c1Oc1ccccc1 | inactive |
| CCCCC(=O)O[C@]1(C(=O)CO)[C@@H](C)C[C@H]2[C@@H]3CCC4=CC(=O)C=C[C@]4(C)[C@@]3(F)[C@@H](O)C[C@@]21C | inactive |
| C[C@@H](C1=C(CCN(C)C)Cc2ccccc21)c1ccccn1 | inactive |
| CC(C)NCC(O)COc1ccc(COCCOC(C)C)cc1 (stereo unspecified) | inactive |
| Nc1c2c(nc3ccccc13)CCCC2 | inactive |
| COc1ccc(CN2CCN(C(c3ccc(F)cc3)c3ccc(F)cc3)CC2)c(OC)c1OC | inactive |
| CC1=C(C(=O)O)N2C(=O)[C@@H](NC(=O)[C@H](N)C3=CCC=CC3)[C@H]2SC1 | inactive |
| O=C(O)COC(=O)Cc1ccccc1Nc1c(Cl)cccc1Cl | inactive |
| COc1cc(NS(=O)(=O)c2ccc(N)cc2)ncn1 | inactive |
| CNC(=O)Oc1ccc2c(c1)[C@]1(C)CCN(C)[C@@H]1N2C | inactive |

Reference: PubChem BioAssay (NCATS)
